Data published in PubChem BioAssay (NCI).
Compounds without any hit were thinned out: in the full panel of roughly 83,000, 20% have a hit.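 Method: cells in 96-well plates; compound added at one concentration; 48 h incubation; percent growth measured; values under 10 scored active.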 Active and inactive are the calls of the source.

How the values were obtained:
Experiment in all cases: NCI-60 one-dose screen, 48 h (100 = growth as untreated, 0 = no growth, -100 = all killed)
Conditions in all cases: 10 µM
DU-145 prostate = test system: DU-145 prostate
K-562 leukemia = test system: K-562 leukemia
MALME-3M melanoma = test system: MALME-3M melanoma
MDA-MB-231 breast = test system: MDA-MB-231 breast
RXF 393 renal = test system: RXF 393 renal
SF-268 CNS = test system: SF-268 CNS
SF-295 CNS = test system: SF-295 CNS
SF-539 CNS = test system: SF-539 CNS
UACC-257 melanoma = test system: UACC-257 melanoma
M14 melanoma = test system: M14 melanoma
HCT-15 colon = test system: HCT-15 colon
HT29 colon = test system: HT29 colon
SNB-75 CNS = test system: SNB-75 CNS
SNB-19 CNS = test system: SNB-19 CNS
U251 CNS = test system: U251 CNS
PC-3 prostate = test system: PC-3 prostate
SK-MEL-5 melanoma = test system: SK-MEL-5 melanoma
UACC-62 melanoma = test system: UACC-62 melanoma
LOX IMVI melanoma = test system: LOX IMVI melanoma
SK-MEL-28 melanoma = test system: SK-MEL-28 melanoma

Measured: growth

O=NN(CCCl)C(=O)Nc1ccc(NC(=O)N(CCCl)N=O)cc1
inactive: DU-145 prostate 111% | K-562 leukemia 92.6% | MALME-3M melanoma 105% | MDA-MB-231 breast 109% | RXF 393 renal 109% | SF-268 CNS 61.2% | SF-295 CNS 74% | SF-539 CNS 19.7% | UACC-257 melanoma 85.7% | M14 melanoma 93.1% | HCT-15 colon 94.5% | HT29 colon 115% | SNB-75 CNS 64% | SNB-19 CNS 68.6% | U251 CNS 55.7% | PC-3 prostate 86.5% | SK-MEL-5 melanoma 97.1% | UACC-62 melanoma 63.9% | LOX IMVI melanoma 58.5% | SK-MEL-28 melanoma 98.8%

Brc1ccc(-c2cn3ccnc3c(-c3ccc(Br)cc3)n2)cc1
inactive: DU-145 prostate 72.7% | K-562 leukemia 16.8% | MALME-3M melanoma 39.5% | MDA-MB-231 breast 46.5% | RXF 393 renal 47% | SF-268 CNS 56.9% | SF-295 CNS 30.6% | SF-539 CNS 52.5% | UACC-257 melanoma 67.4% | M14 melanoma 20.1% | HCT-15 colon 21.6% | SNB-75 CNS 35.6% | SNB-19 CNS 75.8% | U251 CNS 39.2% | PC-3 prostate 66.3% | SK-MEL-5 melanoma 46.3% | UACC-62 melanoma 43.6% | LOX IMVI melanoma 43.2% | SK-MEL-28 melanoma 62.2%
active: HT29 colon 9.88%

COC(=O)[C@]12CC[C@@H](C)[C@H](C)[C@@H]1C1=CC[C@@H]3[C@@]4(C)CC(=O)[C@H](O)[C@@](C)(CO)[C@@H]4C(=O)C[C@@]3(C)[C@]1(C)CC2
inactive: SF-539 CNS 16.5% | M14 melanoma 10.1% | SNB-19 CNS 16.6% | SK-MEL-28 melanoma 21.8%
active: DU-145 prostate -44.4% | K-562 leukemia -69.5% | MALME-3M melanoma -35.2% | MDA-MB-231 breast -34.2% | RXF 393 renal -41.4% | SF-268 CNS 4.33% | SF-295 CNS -0.778% | UACC-257 melanoma 7.73% | HCT-15 colon -15.1% | HT29 colon -25.6% | SNB-75 CNS -0.588% | U251 CNS -43.5% | PC-3 prostate -22.3% | SK-MEL-5 melanoma -80.3% | UACC-62 melanoma -57.2% | LOX IMVI melanoma -77.9%

COc1ccc(CCc2nc3cc(-c4c(C)noc4C)ccc3n2CCN2CCOCC2)cc1
active: MALME-3M melanoma -37.4% | SF-295 CNS -35% | SK-MEL-5 melanoma -0.324%
inactive: DU-145 prostate 80.1% | K-562 leukemia 13.7% | MDA-MB-231 breast 81.7% | RXF 393 renal 70.1% | SF-268 CNS 50.4% | SF-539 CNS 90.4% | UACC-257 melanoma 12.9% | M14 melanoma 20.6% | HCT-15 colon 52.8% | HT29 colon 12.8% | SNB-75 CNS 27.8% | SNB-19 CNS 48.9% | U251 CNS 17% | PC-3 prostate 11.8% | UACC-62 melanoma 20% | LOX IMVI melanoma 50.2% | SK-MEL-28 melanoma 33.6%

COc1cc2ccnc(C=O)c2cc1OC
inactive: DU-145 prostate 69.8% | K-562 leukemia 31.2% | MALME-3M melanoma 58.8% | MDA-MB-231 breast 75.3% | RXF 393 renal 67.6% | SF-268 CNS 92% | SF-295 CNS 96.5% | SF-539 CNS 65.6% | UACC-257 melanoma 83.2% | M14 melanoma 67.8% | HCT-15 colon 27.9% | HT29 colon 20.9% | SNB-75 CNS 76.7% | SNB-19 CNS 88.3% | U251 CNS 91% | PC-3 prostate 90.7% | SK-MEL-5 melanoma 60.6% | UACC-62 melanoma 74% | LOX IMVI melanoma 41.8% | SK-MEL-28 melanoma 79.5%

O=C(C=P(c1ccccc1)(c1ccccc1)c1ccccc1)c1ccc(Br)cc1
inactive: DU-145 prostate 90.5% | K-562 leukemia 34.6% | MALME-3M melanoma 85.5% | MDA-MB-231 breast 77.5% | RXF 393 renal 110% | SF-268 CNS 93.5% | SF-295 CNS 91.7% | SF-539 CNS 113% | UACC-257 melanoma 102% | M14 melanoma 94.1% | HCT-15 colon 95.2% | HT29 colon 79.1% | SNB-75 CNS 90.9% | SNB-19 CNS 98.6% | U251 CNS 97.1% | PC-3 prostate 41.7% | SK-MEL-5 melanoma 96.6% | UACC-62 melanoma 67.5% | LOX IMVI melanoma 73.4% | SK-MEL-28 melanoma 109%

Cc1cc(Cl)ccc1Nc1nc(C(F)(F)F)ccc1C(=O)N/N=C/c1ccccc1Cl
inactive: DU-145 prostate 36.4% | K-562 leukemia 56.3% | MALME-3M melanoma 30% | RXF 393 renal 24.1% | SF-268 CNS 31.1% | HCT-15 colon 22.9% | HT29 colon 14.7% | SNB-75 CNS 37.9% | SNB-19 CNS 29.5% | U251 CNS 22.5% | SK-MEL-28 melanoma 37.2%
active: MDA-MB-231 breast -15.5% | SF-295 CNS 8.72% | SF-539 CNS 6.63% | UACC-257 melanoma 6.87% | M14 melanoma 9.99% | PC-3 prostate 8.2% | SK-MEL-5 melanoma -54.4% | UACC-62 melanoma -4.83%

CCCCc1ccc(NC(=O)N(CCCl)N=O)cc1
inactive: DU-145 prostate 106% | K-562 leukemia 88.1% | MALME-3M melanoma 101% | MDA-MB-231 breast 107% | RXF 393 renal 93.4% | SF-268 CNS 79.3% | SF-295 CNS 73.9% | SF-539 CNS 82.2% | UACC-257 melanoma 103% | M14 melanoma 99.2% | HCT-15 colon 102% | HT29 colon 99.6% | SNB-75 CNS 90.4% | SNB-19 CNS 88.5% | U251 CNS 80.8% | PC-3 prostate 94% | SK-MEL-5 melanoma 97.9% | UACC-62 melanoma 86.2% | SK-MEL-28 melanoma 101%
